# Source: PubChem BioAssay
# KAT2A inh: qHTS Assay for Inhibitors of GCN5L2; Histone acetyltransferase KAT2A (Homo sapiens), Q92830; GCN5L2 HAT assay, ThioGlo1 CoA-SH fluorescence; Potency, µM (titrated, usually from 58.9 µM), for inactives: at the highest dose activity change, negative = inhibition, most hits filed as inhibitors; 390,000 compounds, 0.21% hits
#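 Preincubate 20nM GCN5L2 with compound 15 min, RT → add 50uM ThioGlo1 + 75uM H3(1-25) + 70uM acetyl-CoA → read fluorescence 0 and 20 min. Primary qHTS; fluorescent artifacts likely.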
# VDR inhibitor: Inhibitors of the vitamin D receptor (VDR): qHTS. Vitamin D3 receptor (Homo sapiens), P11473. VDR-SRC2-3 peptide fluorescence polarization, 2 h. Potency, µM, without a hit: max response, negative = inhibition, actives largely listed as inhibitors. 400,000 compounds, 0.93% hits. AID 504847, 2011
# Target sequence (P11473 whole entry, looked up): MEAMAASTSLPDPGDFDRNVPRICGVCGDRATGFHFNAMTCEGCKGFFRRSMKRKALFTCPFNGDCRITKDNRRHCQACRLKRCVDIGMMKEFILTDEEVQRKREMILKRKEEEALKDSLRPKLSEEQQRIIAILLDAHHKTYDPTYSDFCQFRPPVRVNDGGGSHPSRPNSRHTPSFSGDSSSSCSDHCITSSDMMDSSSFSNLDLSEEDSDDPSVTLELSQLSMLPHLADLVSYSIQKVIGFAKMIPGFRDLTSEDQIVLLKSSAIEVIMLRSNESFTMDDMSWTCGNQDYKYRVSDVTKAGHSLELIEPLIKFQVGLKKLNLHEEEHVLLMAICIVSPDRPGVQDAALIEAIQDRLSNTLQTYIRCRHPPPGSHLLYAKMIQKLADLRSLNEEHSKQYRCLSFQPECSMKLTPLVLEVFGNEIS
#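 Two reagent solutions held at 4 deg C in the dark were dispensed, compounds pinned at 23 nl, and the mixture incubated 2 h at room temperature. Read-out: fluorescence polarization of VDR–SRC2-3 peptide binding.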
# PLK1 PBD block: qHTS for Inhibitors of PLK1-PDB (polo-like kinase 1 - polo-box domain): Primary Screen | AID 720504, 2013 | Serine/threonine-protein kinase PLK1 (Homo sapiens), P53350 | Potency, µM, inactives show max response, negative = inhibition, usual class: inhibitors | 360,000 compounds, 2.8% hits | Plk1 PBD binding of FITC phosphopeptide, fluorescence polarization; further: series mostly up to about 57 µM; nearly all actives have a fitted effect of over 65% in size
# ALOX12 inh: Primary qHTS assay for inhibitors of human arachidonate 12S-lipoxygenase (ALOX12): Round 2; AID 1671190, 2021; Polyunsaturated fatty acid lipoxygenase ALOX12 (Homo sapiens), P18054; 580,000 compounds, 1.1% hits; purified 12hLO, xylenol orange hydroperoxide absorbance; Potency, µM (titrated, usually from 108 µM), inactives show at the highest dose activity change, negative = inhibition, hits mostly inhibitors
#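 Purified human 12hLO (150 nM final) in 25 mM Hepes, 0.01% Triton X-100, pH 7.0 was preincubated 15 min at room temperature with compound. Then 40 uM arachidonic acid was added, 30 min. Hydroperoxide was read by Fe-XO absorbance ratio 573/405 nm.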
# Starred values were filed as active, the others as inactive; i = inactive; ? = inconclusive; nt = no result given; ! = a repeat was not active; [ ] = remark or other dose. Shown are actives, neighbours in structure and some others; about 3% of the full set was active somewhere. The call rests on the fitted dose curve; in most records, active means well fitted curve in the direction sought with a large enough effect; inconclusive means small, poorly fitted or top-dose-only effect, or another doubt; inactive means no such curve, though single readings can be large; an effect the other way counts as inactive or inconclusive. On the % scale 0 is the no-effect control and ±100 the full control effect; potency means the concentration at half of the fitted maximal effect.
SMILES,KAT2A inh,VDR inhibitor,PLK1 PBD block,ALOX12 inh
CC1CCc2noc(NC(=O)c3cc(=O)c4cc(Cl)ccc4o3)c2C1 (stereo not drawn),nt,nt,nt,-16%
COc1ccc(C(=O)NCCSc2ccccc2)cc1OC,-1%,35µM*,3.4µM*,-21%
COc1cc(C(=S)N2CCCC2)cc(Cl)c1OCC(=O)Nc1ccc(C)cc1C,-16%,?,8.4µM*,?
Cc1ccc(O)c(C(=O)OC(C)C(=O)Nc2ccc3c(c2)OCO3)c1 (stereo not drawn),nt,nt,nt,-11%
Cc1cccc(C(=O)Nc2sc3c(c2C(N)=O)CCCCC3)c1,nt,nt,nt,10µM*
Cn1cc(C(C(=O)O)N2CCN(C(c3ccccc3)c3ccccc3)CC2)c2cc(C(=O)O)ccc21 (stereo not drawn),nt,nt,nt,-7%
COc1ccc(C(=O)NC(=S)Nc2ccccc2N2CCOCC2)cc1Br,-6%,2%,-23%,16µM*
COc1cc(C(=O)ON=C2C(C)=CC(=O)C=C2C)cc(OC)c1OC,-23%,89µM*,?,5%
O=C(CN1CCN(c2ccc(F)cc2)CC1)Nc1ccc2c(c1)OCCO2,-3%,10%,-6%,-1%
COc1cc(C2CC(=O)Oc3c2c(=O)[nH]c2ccccc32)cc2c1OCO2 (stereo not drawn),nt,nt,nt,17%
COc1cccc(CNc2cnc3ccccc3c2)c1O,-8%,11%,1%,32µM*
N#Cc1c(C#N)c(O)c2ccccc2c1O,-8%,28µM*,13µM*,-17%
Cc1ccc(CNC(=O)[C@H](Cc2ccccc2)NC(=O)c2ccco2)n1C,nt,nt,nt,9%
Cc1oc(-c2cccc(Cl)c2)nc1CN1CCC(C(=O)NC2CC2)CC1,-2%,-27%,21µM*,-5%
COc1ccc(-c2cn(-c3ccc(C)c(C)c3)c(=S)[nH]2)cc1OC,9%,-27%,30µM*,28µM*
Cc1c(CC(=O)NC[C@@H](C)O)c(=O)oc2cc(O)c(Cl)cc12,nt,nt,nt,-8%
Cc1ccc(-c2cc(-c3ccc(C)o3)nc(N)c2C#N)cc1,?,?,13µM*,1µM*
COc1ccc(C2=CC(c3ccco3)n3ncnc3N2)cc1 (stereo not drawn),?,11%,34µM*,nt
CCC12CN(CC#N)CC(C)(CN(CC#N)C1)C2=O,nt,nt,nt,-1%
O=S(=O)(c1ccc(OC(F)(F)F)cc1)N1CCN(Cc2ncc(-c3ccccc3)o2)CC1,nt,nt,nt,-3%
CCOC(=O)c1c(N)sc2c1CCS(=O)(=O)C2,3%,-3%,27µM*,?
Oc1ccc2ccccc2c1CNc1ccccn1,-5%,-19%,?,35µM*
COc1ccc(CCNC(=O)c2ccc3c(c2)NC(=O)C(C(C)C)N3)cc1OC (stereo not drawn),-3%,-5%,-3%,20%
CC(C)NC(=S)N/N=C1\CC2CC=CC12 (stereo not drawn),nt,nt,nt,-22%
COc1ccc(NC2CC(=O)N(C(C)C)C2=O)cc1 (stereo not drawn),-24%,-10%,-10%,4µM*
SMILES,KAT2A inh,VDR inhibitor,PLK1 PBD block,ALOX12 inh
Cc1ccccc1CS(=O)(=O)CCC(=O)NCCCN1CCN(c2ccccc2F)CC1,-11%,12%,-2%,230%
COc1ccccc1C1CC(=O)N(Cc2cccc(Cl)c2)c2c1c(C)nn2-c1nc(C)cc(C)n1 (stereo not drawn),nt,nt,nt,1%
CCc1c(C(=O)Nc2ccccc2)c(C)[nH]c(=S)c1C#N,0%,15%,21µM*,4µM*
O=C(O)Cc1sc(-c2cccnc2)nc1-c1ccc(Br)cc1,-2%,-27%,?,35µM*
CC(=O)N(C1CC(C)C(C#N)(C#N)C1(C#N)C#N)N(C)C (stereo not drawn),4%,35µM*,2.4µM*,-2%
O=C(O)/C(=C\c1ccc(Cl)c([N+](=O)[O-])c1)c1ccc(S(=O)(=O)N2CCCC2)s1,-18%,-7%,-26%,18µM*
c1ccc(-c2nn3c(Cn4nnc5ccccc54)nnc3s2)nc1,-26%,-15%,27µM*,0%
CCc1sc(C(=O)Nc2cccnc2)cc1Br,-31%,6%,-3%,25µM*
C/C(CCc1oc2ccc(Br)cc2c1-c1ccc(C)o1)=N\O,nt,nt,nt,11µM*
COc1ccc(-c2c(C)n([O-])c3c([n+]2=O)CCCCC3)cc1,-3%,9%,-2%,2%
COc1ccc(-c2oc3ccccc3c(=O)c2OC(C)=O)cc1,-8%,-12%,-20%,?
O=C(O)CN(CCO)CCO,nt,nt,nt,-11%
S=c1[nH]nc(COc2ccccc2)n1/N=C/c1cccc(Br)c1,-2%,-11%,30µM*,32µM*
O=C1CN(c2ccccc2F)C(=O)CN1c1ccccc1F,3%,-10%,-5%,-4%
O=C(/C=C/c1c(Cl)cccc1Cl)NCCc1ccccc1,?,-10%,-1%,8%
c1ccc(C(CNCc2ccncc2)N2CCCC2)cc1 (stereo not drawn),nt,nt,nt,32%
COc1ccc(OC)c(C(=O)c2oc3cc(NC(=O)C(C)C)ccc3c2C)c1,nt,nt,nt,6%
CC(=O)NCc1ccc(-c2csc(Nc3cccc(C(F)(F)F)c3)n2)o1,nt,nt,nt,10µM*
Cn1ccnc1C(=O)c1cc(SCC(=O)NCc2ccccc2)nc2ccccc12,-9%,-7%,21µM*,-1%
Oc1ccc(C2C(c3ccccc3)=NN=C(c3ccc(Cl)cc3)N2O)c(O)c1 (stereo not drawn),-3%,-19%,-3%,32µM*
O=C1/C(=C/c2cccs2)SC(=S)N1NS(=O)(=O)c1ccccc1,-2%,4%,-28%,?
O=C(O)C1CCCCC1C(=O)NCc1ccc(Cl)c(Cl)c1 (stereo not drawn),-2%,-5%,30µM*,-2%
O=C(/C=C/Sc1ccc(C(F)(F)F)cn1)c1ccccc1,-9%,79µM*,-16%,?
CC(=O)CSc1nc2c(c(=O)[nH]c(=O)n2C)n1Cc1cccc(Br)c1,-7%,-20%,19µM*,?
CC1(C)CC(NC(=S)NCCc2ccccc2)CC(C)(C)N1,nt,nt,nt,-2%
SMILES,KAT2A inh,VDR inhibitor,PLK1 PBD block,ALOX12 inh
COc1cc(C(=O)CCN2CCC(c3ccccc3)C2)cc(OC)c1OC (stereo not drawn),-5%,?,27µM*,-15%
C#CCNC(=O)C[C@@H]1c2nc(NC(=O)C3CCCCC3)sc2C[C@@H]2[C@](C)(CO)[C@H](O)CC[C@]21C,nt,nt,nt,11%
C=CCNC(=O)c1oc2ccc(S(=O)(=O)N(CC)CC)cc2c1C,-6%,-19%,9.5µM*,24%
Nc1nc2ccccc2[n+]([O-])n1,nt,nt,nt,11%
COc1ccccc1/C=C/c1nc(S(=O)(=O)c2ccccc2)c(NCCN(C)C)o1,-8%,?,30µM*,?
Cn1sc2ccccc2c1=O,nt,nt,4.7µM*,-35%
COc1cc(/C=N/NC(N)=S)ccc1OC(=O)c1ccc(C)cc1,-7%,8%,-18%,?
CCN(CCNC(=O)CC1=C2CCCCC2N(C)C1=O)Cc1ccccc1 (stereo not drawn),nt,nt,nt,5%
O=C(/C=C/c1ccc(-c2ccccc2Cl)o1)c1ccc2ccccc2c1,nt,nt,nt,1µM*
COc1cccc(C2CC(=O)N(c3sc4c(c3C#N)CCCC4)C3=C2C(=O)CCC3)c1OC (stereo not drawn),nt,nt,nt,4%
CC1=C[C@@H](CNC(=O)c2ccccn2)[C@H](C(C)C)C[C@H]1Cc1nnc(-c2ccncc2)o1,nt,nt,nt,0%[176 µM]
